# Screening results: PubChem BioAssay, National Center for Advancing Translational Sciences (NCATS)
# Hits are enriched below; roughly 19% of the tested compounds scored in any of these assays.
# TDP1 inh: inhibitors of human tyrosyl-DNA phosphodiesterase TDP1 | Potency, µM (titrated, usually from 130 µM), without a hit: at the top dose activity change, negative = inhibition, most hits filed as inhibitors | 350,000 compounds, 0.28% hits | AID 485290 | Q9NUW8 | recombinant TDP1, AlphaScreen DNA substrate cleavage; further: potency means the concentration at half of the fitted maximal effect; on the % scale 0 is the no-effect control and ±100 the full control effect; nearly all actives have a fitted effect of over 40% in size
# Target sequence (Q9NUW8 whole entry, looked up): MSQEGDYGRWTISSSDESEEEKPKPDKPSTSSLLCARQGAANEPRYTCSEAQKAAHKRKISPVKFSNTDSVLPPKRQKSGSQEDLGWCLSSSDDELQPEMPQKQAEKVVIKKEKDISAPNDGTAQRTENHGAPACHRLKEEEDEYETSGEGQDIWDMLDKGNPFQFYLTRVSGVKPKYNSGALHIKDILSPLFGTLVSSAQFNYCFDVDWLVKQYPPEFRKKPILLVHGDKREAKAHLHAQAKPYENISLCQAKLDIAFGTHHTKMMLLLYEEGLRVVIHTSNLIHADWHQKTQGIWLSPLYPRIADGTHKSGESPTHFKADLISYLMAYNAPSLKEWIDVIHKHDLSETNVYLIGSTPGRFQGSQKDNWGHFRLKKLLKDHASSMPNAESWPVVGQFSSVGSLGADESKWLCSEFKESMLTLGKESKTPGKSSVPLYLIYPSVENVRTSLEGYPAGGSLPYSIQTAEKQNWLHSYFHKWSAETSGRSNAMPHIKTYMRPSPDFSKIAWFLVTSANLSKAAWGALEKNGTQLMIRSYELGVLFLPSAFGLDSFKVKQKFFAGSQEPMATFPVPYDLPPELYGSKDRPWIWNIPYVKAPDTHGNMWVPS
#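 Signal: AlphaScreen proximity between streptavidin donor and anti-FITC acceptor beads on intact substrate. Reaction: Tdp1 1 nM, substrate 15 nM final, 5 min RT after 15 min compound preincubation.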
# TDP1 cell CPT: growth inhibition of DT40 Tdp1-/-;hTDP1 cells with camptothecin (screen for TDP1 inhibitors); chicken DT40 Tdp1-/-;hTDP1 cells + 20 nM CPT, ATP luminescence, 48 h; Potency, µM (highest dose often 46.2 µM), inactives show at the highest dose activity change, negative = growth inhibition, usual class: inhibitors; 420,000 compounds, 12% hits; AID 686979; further: potency means the concentration at half of the fitted maximal effect; on the % scale 0 is the no-effect control and ±100 the full control effect; nearly all actives have a fitted effect of over 55% in size
#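 Chicken DT40 Tdp1-/- cells stably complemented with human TDP1 were seeded at 400 cells/well in medium containing 20 nM camptothecin, exposed to pin-transferred compounds, and grown at 37 °C for at least 48 hr. Viability was read as ATP luminescence.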
# HepG2 viability: kills HepG2 cells in TGF-b inhibitor counter-screen; Potency, µM (highest dose often 46.1 µM), without a hit: at the top dose activity change, negative = cytotoxicity, hits mostly cytotoxic; HepG2 CAGA-GFP viability, ATP luminescence, 18 h; AID 588856; 410,000 compounds, 0.76% hits; further: potency means the concentration at half of the fitted maximal effect
#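 HepG2 CAGA-GFP cells (1000/well, DMEM with 1% FBS) received compound, then TGF-beta at 500 pg/mL final, and were incubated 18 hours at 37 degrees C. Viability was read by CellTiter-Glo luminescence. Media-only wells were set as complete cell-killing and DMSO as no toxicity.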
# DT40 TDP1 no CPT: qHTS for Inhibitors of human tyrosyl-DNA phosphodiesterase 1 (TDP1): qHTS in cells in absence of CPT. DT40 Tdp1-/- hTDP1 cells, no CPT, ATP luminescence, 48 h. Potency, µM (doses to about 46.2 µM), for the others: at the top dose activity change, negative = growth inhibition, actives largely listed as inhibitors. 420,000 compounds, 15% hits. AID 686978, 2013; further: potency means the concentration at half of the fitted maximal effect; on the % scale 0 is the no-effect control and ±100 the full control effect; nearly all actives have a fitted effect of over 55% in size
#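 Chicken DT40 Tdp1-/- cells complemented with human TDP1, screened without camptothecin (DMSO vehicle only), 400 cells/well. Compounds pin-transferred, cells incubated at 37 °C for at least 48 hr. Growth read as ATP-dependent luminescence (CellTiter-Glo, 30 min at RT).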
# TGFb inhibitor: inhibitors of TGF-b signaling; Potency, µM (highest dose often 46.1 µM), for the others: top-dose activity, negative = inhibition, hits mostly inhibitors; 410,000 compounds, 1.2% hits; HepG2 CAGA-GFP TGF-b/SMAD3 reporter, GFP fluorescence, 18 h; TGF-beta stimulated, 500 pg/mL final; further: potency means the concentration at half of the fitted maximal effect; on the % scale 0 is the no-effect control and ±100 the full control effect; nearly all actives have a fitted effect of over 65% in size
#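 Inhibition was scored as loss of TGF-beta-induced (500 pg/mL final, 18 hours, 37 degrees C) GFP in HEPG2 cells carrying a CAGA-GFP reporter, in DMEM with 1% FBS. Well GFP was summed per cell; Activity was normalised to unstimulated and stimulated DMSO wells, then concentration-response fitting.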
# IL-1B inflam inh: blocks inflammasome-driven IL-1 beta release; 360,000 compounds, 4.7% hits; THP-1 LPS/ATP IL-1B secretion, AlphaLISA, 16 h; hits give low values; activity change, % at 57.5 µM; AID 743279; in the data active means activity change below about -50%; inconclusive means mostly about -30% to -49%; further: on the % scale 0 is the no-effect control and ±100 the full control effect
#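 Secreted IL-1B measured by AlphaLISA bead assay after 16 h compound exposure of THP-1 cells; compounds (final up to 57.5 uM) added 1 h before LPS (250 ng/mL) and ATP (1.25 mM) stimulation; lower signal means less secretion.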
# * marks the source's active call; other numbers are inactive results; ? = inconclusive; . = no result given; [ ] = dose if it differs, or a comment. Unless noted, the call rests on the fitted dose curve; in most records, active means well fitted curve in the direction sought with a large enough effect; inconclusive means small, poorly fitted or top-dose-only effect, or another doubt; inactive means no such curve, though single readings can be large; an effect the other way counts as inactive or inconclusive.
SMILES,TDP1 inh,TDP1 cell CPT,HepG2 viability,DT40 TDP1 no CPT,TGFb inhibitor,IL-1B inflam inh
N#CC1=C(SCC(=O)c2ccccc2)NC2=C(C(=O)CCC2)C1c1ccco1 (stereo not drawn),0.0%,2.91µM*,-5.7%,2.59µM*,-3.6%,-97.2*
CC(C)Cc1ccc(CN2CCCC(NC(=O)c3ccoc3)C2)cc1 (stereo not drawn),6.2%,11.6µM*,-7.4%,13µM*,-1.1%,-8.1
COc1cccc(N2CCN(C(=O)Nc3ccccc3Cl)CC2)c1,0.0%,-12.6%,-10.1%,-31.4%,-8.0%,?
CC[n+]1c(C)sc2cc(OC)ccc21,3.7%,2.59µM*,-52.6%,2.91µM*,-22.0%,-67.2*
CN(CC(=O)Nc1cccc(F)c1)C(=O)c1ccc2c(c1)CC(c1ccccc1)OC2=O (stereo not drawn),-4.4%,8.2µM*,-9.9%,5.17µM*,11.5%,-13.0
C=CCOc1cc(Cl)ccc1C(=O)NCCN(CC)CC,.,9.1%,.,-26.4%,.,.
COc1ccccc1CN(C)C(=O)C(c1ccccc1)c1ccccc1,.,16.4µM*,-7.6%,13µM*,0.0%,-82.2*
C/C(=N\NC(=O)c1ccc(O)cc1)c1cccc(NC(=O)c2ccc(Cl)cc2)c1,.,?,-35.6%,11.6µM*,-9.3%,-96.5*
Cc1ccc(C(=O)Nc2ccc3c(c2)OCO3)o1,4.5%,14.6µM*,-31.8%,16.4µM*,-7.6%,21.5
O=C(/C=C/c1cccc([N+](=O)[O-])c1)n1cnc2ccccc21,4.9%,2.59µM*,-20.2%,2.59µM*,?,-68.4*
O=C(/C=C/[C@H]1O[C@@H](n2cnc3c(NC(=O)c4ccccc4)ncnc32)[C@H](O)[C@@H]1O)NCc1cccc2ccccc12,.,-0.2%,0.6%,-22.2%,-4.5%,-25.1
CCc1cccc(NC(=O)CCNS(=O)(=O)c2ccc3c(c2)CCN3C(C)=O)c1,0.0%,?,2.4%,-27.3%,-24.9%,.
O=C(CCNS(=O)(=O)c1ccc(Cl)cc1)N1CCN(Cc2ccccc2)CC1,-5.3%,-23.6%,-21.9%,-17.1%,-26.0%,-2.0
CN(Cc1ccccc1)Cc1cc(=O)oc2ccccc12,.,?,11.6%,?,-20.7%,0.0
Nc1nc(SCc2ccc([N+](=O)[O-])cc2)c2ncn([C@@H]3O[C@H](CO)[C@H](O)[C@H]3O)c2n1,7.2%,.,.,.,.,.
O=C(c1ccncc1)N1CCC2(CC1)CN(c1ncccn1)C2,.,4.0%,.,-8.7%,.,.
CN(C)c1ccc(NC(=O)Nc2ccc3snnc3c2)cc1,4.1%,-0.6%,-26.3%,-15.4%,?,-21.7
CN(C)CCCNS(=O)(=O)c1ccc(NC2CCCCCC2)c([N+](=O)[O-])c1,.,2.91µM*,-171.3%,2.31µM*,22.4µM*,-71.5*
COc1ccc(-c2cc(C(=O)Oc3ccc(C)c(C)c3)c3ccccc3n2)cc1,-0.4%[12.3 µM],?,-0.4%,?,2.2%,.
Cc1ccc2nc(/C(C#N)=C\c3ccc(Oc4ccc(C(F)(F)F)cc4[N+](=O)[O-])cc3)[nH]c2c1,.,?,-22.3%,10.3µM*,?,1.2
